Source: PubChem (several laboratories)
The list is not random: actives were taken first. Their share in the collection is about 3.6%.
KKLEB cytotox: counter-screen for CF NF-kB inhibitors: cytotoxicity | KKLEB CF airway cells viability, ATPlite luminescence, overnight; stronger effect = lower value; cells stimulated with P. aeruginosa culture filtrate | activity change (cytotoxicity), % at 5 µM | AID 602141 | 0.36% of 360,000 active;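 active = corrected activity change at or below -50% at 5 µM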
Peg3 prom inh: inhibitors of Peg3 promoter | AID 588405 | 1.7% of 360,000 active | HeLa PEG-Prom luciferase reporter, luminescence, overnight | inhibition, % at 20 µM;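 active = inhibition of at least 50% at 20 µM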
HSP90 refold inh: HSP90 refolding inhibition in rabbit reticulocyte lysate. luciferase refolding luminescence, 3 h. 0.91% of 290,000 active. inhibition, % at 5.6 µM. AID 1789;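 active = inhibition above the screen-wide mean plus 3 SD, computed separately per campaign, cut at about 16% in these data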;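 also: inhibitors lower the luminescence because luciferase stays unfolded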
Mdm2 MdmX PPI: disrupts the human Mdm2-MdmX interaction. O15151+Q00987. SaOS-2 split-luciferase Mdm2/MdmX complementation, luminescence. inhibition, % at 8 µM. 3% of 330,000 active;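 active = inhibition of at least 50% at 8 µM in the primary screen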
CF NFkB block: cystic fibrosis NF-kB activation inhibition | KKLEB NF-kB-GFP reporter, PAF-induced, GFP fluorescence overnight | inhibition, % at 5 µM | 0.86% of 360,000 active;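 active = at least 50% inhibition at 5 µM, scaled per plate between neutral and stimulator controls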;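 also: PAF is a Pseudomonas aeruginosa culture filtrate used as stimulus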
LGR2 antag: inhibitors of bursicon-induced Drosophila LGR2 receptor cAMP signaling; HEK293 LGR2, CRE-luciferase, bursicon-stimulated, 4 h; inhibition, % at 9.99 µM; 0.35% of 380,000 active; AID 720647;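 active = drop in luminescence signal, shown as inhibition above about 50% in the replicate tests, limit read from the data, passing the limit was not always enough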;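 also: agonist challenge used bursicon conditioned medium at about half maximal strength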
Mdm2-MdmX conf: confirmation of human Mdm2/MdmX interaction inhibitors | 55% of 10,000 active | inhibition, % at 8 µM | Mdm2-MdmX binding, luminescent assay | shares compounds with Mdm2 MdmX PPI | AID 489028; in the data active = inhibition above about 40%
Full FLuc ctr: full-length luciferase inhibition in Mdm2/MdmX counter-screen; shares compounds with Mdm2 MdmX PPI; SaOS-2 full-length luciferase counterscreen, luminescence; inhibition, % at 8 µM; 77% of 6,200 active; AID 504607;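 active = mean inhibition at 8 µM reaching about 37%, which flags the compound as non-specific, limit read from the data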;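 also: p53-null SaOS-2 cells with luciferase driven by a doxycycline-inducible promoter; compound on cells about two nights before reading with doxycycline added after day one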
Of the large screens only hits and unclear results are named; the others gave an inactive call (follow-up assays come after a bar, where shown).

CCCCC(=O)NC(c1ccc(Cl)cc1Cl)c1ccc2cccnc2c1O (stereo unspecified)	Peg3 prom inh 54, Mdm2 MdmX PPI 77 | Mdm2-MdmX conf 87 | Full FLuc ctr 51
O=C(CCCN1C(=O)/C(=C\c2cccs2)SC1=S)Nc1ccc(O)cc1	Mdm2 MdmX PPI 77.8 | Mdm2-MdmX conf 70.9 | Full FLuc ctr inactive
C[C@@H]1CN([C@H](C)CO)C(=O)Cc2cc(NC(=O)NC3CCCCC3)ccc2O[C@@H]1CN(C)CC1CCCCC1	none (no result: KKLEB cytotox, Peg3 prom inh, HSP90 refold inh, Mdm2 MdmX PPI, CF NFkB block)
O=C(Nc1nc(-c2ccccn2)cs1)c1ccc(-c2ccccc2F)o1	Peg3 prom inh 68, Mdm2 MdmX PPI 57 (no result: HSP90 refold inh) | Mdm2-MdmX conf 50 | Full FLuc ctr 63
CCn1c(C)nc2cc(C(=O)NNC(=S)Nc3ccc(Cl)cc3)ccc21	none
CCC(=O)N1[C@@H](CO)[C@@H](c2ccccc2)C12CN(Cc1nccs1)C2	none (no result: KKLEB cytotox, Peg3 prom inh, HSP90 refold inh, Mdm2 MdmX PPI, CF NFkB block)
COc1cc(OC)cc(C(=O)NC(=S)NNC(=O)c2cnccn2)c1	Mdm2 MdmX PPI 60 | Mdm2-MdmX conf inactive
CCN(CC)S(=O)(=O)c1ccc(N/N=C(\C)c2ccc(OC)cc2O)nc1	Mdm2 MdmX PPI 57 | Mdm2-MdmX conf inactive
COc1ccc(CN(C)C[C@@H]2Oc3ccc(NC(=O)Nc4ccc5c(c4)OCO5)cc3C(=O)N([C@H](C)CO)C[C@H]2C)cc1	none (no result: KKLEB cytotox, Peg3 prom inh, HSP90 refold inh, Mdm2 MdmX PPI, CF NFkB block)
CC(C)NC(=O)Nc1ccc2c(c1)C(=O)N([C@H](C)CO)C[C@H](C)[C@@H](CN(C)S(=O)(=O)c1ccc(Cl)cc1)OCCCC[C@H](C)O2	none (no result: KKLEB cytotox, Peg3 prom inh, HSP90 refold inh, Mdm2 MdmX PPI, CF NFkB block)
COc1ccc(OC)c(C2C(C(=O)c3ccccc3)=C(C)Nc3nc4ccccc4n32)c1 (stereo unspecified)	Mdm2 MdmX PPI 98 | Mdm2-MdmX conf 76 | Full FLuc ctr 80
Cc1ccc(S(=O)(=O)N(C)C[C@@H]2Oc3ccc(NS(=O)(=O)c4ccc(F)cc4)cc3C(=O)N([C@H](C)CO)C[C@H]2C)cc1	none (no result: KKLEB cytotox, Peg3 prom inh, HSP90 refold inh, Mdm2 MdmX PPI, CF NFkB block)
CC(C)CCNCC(O)CON=C1c2ccccc2-c2ccccc21 (stereo unspecified)	Peg3 prom inh 107, Mdm2 MdmX PPI 95 | Mdm2-MdmX conf 41 | Full FLuc ctr 69
Oc1cccc(NC(=S)N=Nc2c(O)[nH]c3ccc(Br)cc23)c1	Mdm2 MdmX PPI 56 | Mdm2-MdmX conf 46 | Full FLuc ctr 57
O=C(CN1c2ccccc2Sc2ccccc21)NNC(=O)Nc1cccc(Cl)c1	Peg3 prom inh 51, Mdm2 MdmX PPI 67 (no result: LGR2 antag) | Mdm2-MdmX conf inactive | Full FLuc ctr 90
C[C@H](CO)N1C[C@H](C)[C@@H](CN(C)S(=O)(=O)c2ccc(F)cc2)Oc2ccc(NC(=O)CCCCCC(=O)Nc3ccccc3N)cc2C1=O	none (no result: KKLEB cytotox, Peg3 prom inh, HSP90 refold inh, Mdm2 MdmX PPI, CF NFkB block)
COc1ccccc1-c1nnc(SCC(=O)NC2CC2)n1C	none (no result: HSP90 refold inh)
N/C(=N\OC(=O)c1ccc2ccccc2c1)c1ccc(Br)cc1	Mdm2 MdmX PPI 62 (no result: LGR2 antag) | Mdm2-MdmX conf 47 | Full FLuc ctr 96
O=C(C[C@H]1C=C[C@@H](NS(=O)(=O)c2cccc(F)c2)[C@H](CO)O1)NCc1ccc2c(c1)OCO2	none (no result: KKLEB cytotox, Peg3 prom inh, HSP90 refold inh, Mdm2 MdmX PPI, CF NFkB block)
O=C(C[C@H]1C=C[C@@H](NC(=O)Cc2ccccn2)[C@@H](CO)O1)NCCc1ccccc1	none (no result: KKLEB cytotox, Peg3 prom inh, HSP90 refold inh, Mdm2 MdmX PPI, CF NFkB block)
O=C(O)c1sc2cc(C(F)(F)F)cnc2c1-c1ccccc1	none (no result: LGR2 antag)
COc1ccc(S(=O)(=O)N2CCCCN3[C@H](C2)[C@@H](c2ccc(C#CC(C)C)cc2)[C@@H]3CO)cc1	none (no result: KKLEB cytotox, Peg3 prom inh, HSP90 refold inh, Mdm2 MdmX PPI, CF NFkB block)
CS(=O)(=O)c1ccc(Nc2nc(C(N)Cc3ccc(C(F)(F)F)cc3)cs2)cc1 (stereo unspecified)	none (no result: HSP90 refold inh, Mdm2 MdmX PPI)
N#Cc1ccc(Nc2nc(-c3ccc(O)cc3O)cs2)cc1C(F)(F)F	Peg3 prom inh 103, Mdm2 MdmX PPI 69 (no result: HSP90 refold inh, LGR2 antag) | Mdm2-MdmX conf 61 | Full FLuc ctr 55
O=C(Nc1nc(-c2ccccn2)cs1)C1COc2ccccc2O1 (stereo unspecified)	Mdm2 MdmX PPI 65 | Mdm2-MdmX conf 71 | Full FLuc ctr 56
CCCc1nn2c(=O)cc(COc3ccc(NC(=O)c4ccco4)cc3)nc2s1	Mdm2 MdmX PPI 74 | Mdm2-MdmX conf inactive
CC(Oc1cccc(Br)c1)C(=O)NNC(=O)c1ccccn1 (stereo unspecified)	Mdm2 MdmX PPI 72 (no result: HSP90 refold inh, LGR2 antag) | Mdm2-MdmX conf 61 | Full FLuc ctr inactive
